The full list was thinned out, with hits kept by preference.
YB-1 expr inh – YB-1 expression inhibition; delta delta Cp (YB-1 minus CDIP) (no concentration beside the values); AID 434959; 0.37% of 30,000 active; U2OS, qRT-PCR YB-1 vs CDIP delta delta Cp, 16 h; hits give high values; zero = DMSO, each unit about twofold;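 active = delta delta Cp rounded down to an integer at or above 3, about 3 SD of DMSO wells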;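 also: higher means less YB-1 transcript or more CDIP transcript relative to DMSO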
PD-1 reverse act – activators reversing PD-1 mediated T-cell inhibition | primary human CD4 T cells, PD-L1 beads, CellTiter-Glo 96 h | activation, % (concentration not given with the values) | 29,000 tested, under 10 active | AID 2316; call rule not given here;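 also: 0% = median vehicle wells and 100% = positive control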
NOMO-1 viab – STK33 inhibitor candidate reducing NOMO-1 cell viability; NOMO-1 AML viability, CellTiter-Glo luminescence, 72 h; inhibition, % (no concentration beside the values); 7.5% of 37,000 active; AID 2330; in the data active = inhibition above about 80%
U2OS ROS induce – raises reactive oxygen species in U2OS cancer cells; 2% of 46,000 active; U2OS ROS induction, H2DCF-DA fluorescence; ROS induction (% of piperlongumine), % at 10 µM; in the data active = ROS induction above about 79%, passing the limit was not always enough;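 also: 0% = DMSO vehicle median and 100% = reference compound median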
Numbers without * were called inactive.

What do the screens show for `C[C@H](CO)N1C[C@H](C)[C@H](CN(C)C(=O)Nc2ccc(F)cc2)Oc2ncc(C#Cc3ccc(F)cc3)cc2C1=O`?
YB-1 expr inh: -0.37; U2OS ROS induce: inconclusive

What do the screens show for `CC(C)(C)c1cc(C(F)(F)F)c(C#N)c(SCC(=O)Nc2sc3c(c2C#N)CCCC3)n1`?
NOMO-1 viab: 97*

What do the screens show for `CC1OC(OC2C(C(=O)O)OC(O[C@H]3CC[C@@]4(C)C(CC[C@]5(C)C4CC=C4C6CC(C)(C)CC[C@]6(C(=O)OC6OC(CO)C(O)C(O)C6O)CC[C@]45C)C3(C)C)C(O)C2O)C(OC2OCC(O)C(O)C2O)C(O)C1O` (some centres not stated)?
YB-1 expr inh: 1.3; PD-1 reverse act: 2; NOMO-1 viab: 1; U2OS ROS induce: 4

What do the screens show for `Cc1oc2c(c1C(=O)NCc1ccccc1)C(=O)c1ccccc1C2=O`?
YB-1 expr inh: 0.24; PD-1 reverse act: -3; NOMO-1 viab: 140*; U2OS ROS induce: 57

Results for COc1ccc2oc(=Nc3ccc(C(=O)O)cc3)c(C(=O)NCc3ccccc3)cc2c1 ?
U2OS ROS induce: -9

How did C[C@@H]1O[C@@H](O[C@H]2[C@H](O[C@H]3CC[C@@]4(C)C(CC[C@]5(C)C4CC=C4C6CC(C)(C)CC[C@]6(C(=O)O[C@@H]6O[C@H](CO[C@@H]7O[C@H](CO)[C@@H](O[C@@H]8O[C@@H](C)[C@H](O)[C@@H](O)[C@H]8O)[C@H](O)[C@H]7O)[C@@H](O)[C@H](O)[C@H]6O)CC[C@]45C)C3(C)C)OC[C@H](O)[C@@H]2O)[C@H](O)[C@H](O)[C@H]1O (some centres not stated) do in these assays?
YB-1 expr inh: 0.3; U2OS ROS induce: -10

How did C[C@@H]1CN([C@H](C)CO)C(=O)c2cccc(NC(=O)c3ccncc3)c2O[C@H]1CN(C)Cc1ccc(C(=O)Nc2ccccc2N)cc1 do in these assays?
YB-1 expr inh: -0.31; PD-1 reverse act: 0; NOMO-1 viab: 35; U2OS ROS induce: 9

What do the screens show for `O=C1C=CC(=O)c2c(O)c(Cl)c(Cl)c(O)c21`?
YB-1 expr inh: -0.43; PD-1 reverse act: -41; NOMO-1 viab: 98*; U2OS ROS induce: -1

Results for COc1cc(CC(C)C(C)Cc2ccc(O)c(OC)c2)ccc1O (configuration not stated) ?
YB-1 expr inh: 1.3; PD-1 reverse act: -12; NOMO-1 viab: 121*; U2OS ROS induce: 63

What do the screens show for `Cc1ccc(C(=O)CSC#N)o1`?
U2OS ROS induce: 11

Results for COC(=O)c1ccc(OC(=O)CS(=O)c2ccc(C(F)(F)F)cc2[N+](=O)[O-])cc1 (configuration not stated) ?
NOMO-1 viab: 109*

What do the screens show for `O=C1c2ccccc2C(=O)N1OS(=O)(=O)c1cccc2cccnc12`?
PD-1 reverse act: -12; NOMO-1 viab: 127*; U2OS ROS induce: -37

How did COc1ccc(-c2ccc(CCC(=O)O)n2-c2ccc(N(C)C)cc2)cc1 do in these assays?
PD-1 reverse act: -2; NOMO-1 viab: 14; U2OS ROS induce: 2

What do the screens show for `COCCOC(=O)N1C(=O)[C@@]2(c3ccccc31)[C@H](c1ccccc1OCCO)N1[C@H](c3ccccc3)[C@H](c3ccccc3)OC(=O)[C@H]1[C@@H]2C(N)=O`?
YB-1 expr inh: -0.11; U2OS ROS induce: inconclusive

Results for COc1ccc(S(=O)(=O)Nc2ccc3c(c2)C(=O)N([C@H](C)CO)C[C@H](C)[C@H](CN(C)C(=O)Nc2ccc(C(F)(F)F)cc2)OCCCC[C@@H](C)O3)cc1 ?
YB-1 expr inh: 0.58; PD-1 reverse act: -6; NOMO-1 viab: 134*; U2OS ROS induce: inconclusive

How did CCN1C(=O)c2cccc3c(S(=O)(=O)Nc4ccccc4)ccc1c23 do in these assays?
YB-1 expr inh: -0.15; PD-1 reverse act: -1; NOMO-1 viab: 105*; U2OS ROS induce: 17

How did Cc1noc(C)c1S(=O)(=O)Nc1ccc2c(c1)C(=O)N([C@H](C)CO)C[C@H](C)[C@@H](CN(C)C(=O)Nc1ccc(C(F)(F)F)cc1)OCCCC[C@@H](C)O2 do in these assays?
YB-1 expr inh: 0.22; PD-1 reverse act: -2; NOMO-1 viab: 115*; U2OS ROS induce: 17

How did C[C@H](CO)N1C[C@H](C)[C@@H](CN(C)Cc2ccc(C(=O)Nc3ccccc3N)cc2)Oc2c(NC(=O)C3CCOCC3)cccc2C1=O do in these assays?
YB-1 expr inh: 0.078; PD-1 reverse act: 1; NOMO-1 viab: 23; U2OS ROS induce: 8

How did C[C@H]1CN([C@@H](C)CO)C(=O)Cc2cc(N(C)C)ccc2O[C@@H]1CN(C)Cc1ccc(C(=O)O)cc1 do in these assays?
YB-1 expr inh: 3.4e-05; PD-1 reverse act: 2; NOMO-1 viab: 10; U2OS ROS induce: 113*

Results for C[C@H](CO)N1C[C@H](C)[C@H](CN(C)Cc2ccc(Cl)c(Cl)c2)Oc2ccc(NS(=O)(=O)c3ccccc3)cc2CC1=O ?
YB-1 expr inh: 0.04; PD-1 reverse act: -1; NOMO-1 viab: 68; U2OS ROS induce: 11

Results for COc1ccc(CN(C)C[C@@H]2Oc3ccc(NS(=O)(=O)c4ccc(OC)cc4)cc3C(=O)N([C@@H](C)CO)C[C@@H]2C)cc1 ?
YB-1 expr inh: -0.37; PD-1 reverse act: 0; NOMO-1 viab: 11; U2OS ROS induce: -15

Results for C[C@@H]1CN([C@@H](C)CO)C(=O)Cc2cc(NC(=O)CCCCCC(=O)Nc3ccccc3N)ccc2O[C@@H]1CN(C)Cc1ccccc1 ?
YB-1 expr inh: -0.7; PD-1 reverse act: -1; NOMO-1 viab: 113*; U2OS ROS induce: 10

Results for C[C@@H]1CN([C@H](C)CO)C(=O)c2cccc(NC(=O)CCCCCC(=O)Nc3ccccc3N)c2O[C@@H]1CN(C)CC1CC1 ?
YB-1 expr inh: -0.0057; PD-1 reverse act: 2; NOMO-1 viab: 46; U2OS ROS induce: -4

Results for C[C@@H]1CN([C@H](C)CO)C(=O)c2cc(NC(=O)NC3CCCCC3)ccc2O[C@@H]1CN(C)Cc1ccc(-c2ccccc2)cc1 ?
YB-1 expr inh: 0.16; NOMO-1 viab: 87*; U2OS ROS induce: -2

What do the screens show for `CC(C)(C)c1ccc(C(=O)Nc2ccc(NC(=O)c3ccccc3F)cc2)cc1`?
YB-1 expr inh: -0.039; PD-1 reverse act: 0; NOMO-1 viab: 125*; U2OS ROS induce: -13

What do the screens show for `COc1cc(OC)c(NC(=O)CS(=O)(=O)c2ccccc2)cc1Cl`?
NOMO-1 viab: 10

What do the screens show for `C[C@@H]1CN([C@H](C)CO)C(=O)c2cccc(NC(=O)Nc3ccc(C(F)(F)F)cc3)c2O[C@H]1CN(C)Cc1ccc(-c2ccccc2)cc1`?
YB-1 expr inh: 0.61; NOMO-1 viab: 110*; U2OS ROS induce: -3

Results for Cc1ccc(S(=O)(=O)Nc2ccc3c(c2)CC(=O)N([C@H](C)CO)C[C@@H](C)[C@@H](CN(C)Cc2ccccc2)O3)cc1 ?
YB-1 expr inh: 0.075; PD-1 reverse act: 0; NOMO-1 viab: 85*; U2OS ROS induce: 6

What do the screens show for `C[C@@H]1CN([C@@H](C)CO)C(=O)c2cccc(NC(=O)Nc3ccc(C(F)(F)F)cc3)c2O[C@@H]1CN(C)CC1CCCCC1`?
YB-1 expr inh: 0.067; PD-1 reverse act: -12; NOMO-1 viab: 95*; U2OS ROS induce: 34

What do the screens show for `O=C(O)CCCCCC(=O)N/N=C/c1ccc(C(F)(F)F)cc1`?
YB-1 expr inh: -0.38; U2OS ROS induce: 17

How did CCOC(=O)C1CCCCN1Cc1ccco1 (configuration not stated) do in these assays?
NOMO-1 viab: 30

How did COCCn1c(C)cc(C=C2C(=O)N(C)C(=S)N(C)C2=O)c1C do in these assays?
YB-1 expr inh: -0.19; PD-1 reverse act: 1; NOMO-1 viab: 22; U2OS ROS induce: 26

What do the screens show for `CC1(C)C(=O)C=C[C@@]2(C)C1CC(=O)[C@@]1(C)C3=CC(=O)O[C@@H](c4ccoc4)[C@]3(C)CCC12` (some centres not stated)?
YB-1 expr inh: 0.14; NOMO-1 viab: 27; U2OS ROS induce: -10

What do the screens show for `COc1ccc(CC(=O)NN2CCN(c3ccccc3)CC2)cc1`?
YB-1 expr inh: 0.19; PD-1 reverse act: 0; NOMO-1 viab: 28; U2OS ROS induce: 8

Compound activity (PubChem BioAssay)
